HCMV antiviral – human cytomegalovirus inhibition | HFF cells, HCMV-luciferase reporter, 72 h; hits give low values | hit rate 4.5% among 410,000 | activity change, negative = inhibition, % at 57.5 µM; in the data active = activity change below about -60%; inconclusive = no clear call, values can overlap the other calls; inactive = above about -39%
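Cell-based, HFFs, 1000 cells/well, 16 h 37C; cpds in DMSO + HCMV-luc, MOI 1 PFU/cell; 72 h 37C; OneGlo luminescence after 5 min RT; norm. to buffer vs Salinomycin 10uM.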
VACV mCherry inh – inhibitors of vaccinia virus infection (mCherry reporter signal); Vaccinia virus mCherry reporter infection, fluorescence; Potency, µM (titrated, usually from 36.5 µM), usual class: inhibitors; hit rate 0.63% among 310,000; calls by dose curve; tested in A549 cells; also: nearly all actives have a fitted effect of over 35% in size
LmPK inh – inhibitors of Leishmania mexicana pyruvate kinase; purified LmPK, Kinase-Glo ATP luminescence, 1 h; Potency, µM (series often up to 57.5 µM), most hits filed as inhibitors; hit rate 0.37% among 290,000; Q27686
Target sequence (Q27686 whole entry, looked up): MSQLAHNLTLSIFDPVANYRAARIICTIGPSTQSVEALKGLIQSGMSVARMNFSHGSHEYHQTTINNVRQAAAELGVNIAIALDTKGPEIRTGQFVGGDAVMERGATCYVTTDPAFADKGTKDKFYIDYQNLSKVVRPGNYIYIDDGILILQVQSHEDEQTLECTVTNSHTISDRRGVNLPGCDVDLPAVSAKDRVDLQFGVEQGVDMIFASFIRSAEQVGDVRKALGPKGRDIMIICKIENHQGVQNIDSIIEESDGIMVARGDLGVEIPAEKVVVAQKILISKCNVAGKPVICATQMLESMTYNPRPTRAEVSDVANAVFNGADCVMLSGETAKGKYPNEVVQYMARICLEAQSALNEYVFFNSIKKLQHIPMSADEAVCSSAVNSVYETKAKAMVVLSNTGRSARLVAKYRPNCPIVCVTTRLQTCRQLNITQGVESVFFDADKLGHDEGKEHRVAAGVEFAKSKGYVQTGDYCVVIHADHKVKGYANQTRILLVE
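0.1 nM LmPK, 0.5 mM PEP, 0.1 mM ADP; 50 mM imidazole pH 7.2, 7 mM MgCl2, 50 mM KCl; 1 h RT. Kinase-Glo luminescence readout, normalized to no-enzyme (full inhibition) and uninhibited wells.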
VACV Venus inh – vaccinia inhibition (Venus reporter). Vaccinia virus Venus reporter expression, fluorescence. Potency, µM (titrated, usually from 36.5 µM), usual class: inhibitors. hit rate 0.46% among 330,000. AID 720580; calls by dose curve; tested in A549 cells; also: nearly all actives have a fitted effect of over 30% in size
TbPYK inhibitor – blocks Trypanosoma brucei pyruvate kinase; TbPYK enzyme, Kinase-Glo Plus ATP luminescence, 45 min; hit rate 0.12% among 410,000; Potency, µM (doses to about 76.8 µM), hits mostly inhibitors; Q57TT1; also: nearly all actives have a fitted effect of over 50% in size
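Activity of T. brucei pyruvate kinase was followed by Kinase-Glo Plus luminescence after the enzyme reacted 45 min at room temperature with 130 uM ADP (final) and substrate. Test compounds were added before ADP at multiple concentrations.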
Numbers stand for hits; n = inactive; u = inconclusive; x = no result given; + = active, no number; [ ] = another dose, or the depositor's remark. In the library only some 5% were active in any assay of this set; here they are far more common. Unless noted, calls follow the shape of the dose curve; as a rule, active = well fitted curve in the direction sought with a large enough effect; inconclusive = small, poorly fitted or top-dose-only effect, or another doubt; inactive = no such curve, though single readings can be large; an effect the other way counts as inactive or inconclusive.

SMILES | HCMV antiviral | VACV mCherry inh | LmPK inh | VACV Venus inh | TbPYK inhibitor
O=C(c1ccco1)N1CCN(S(=O)(=O)c2ccc(S(=O)(=O)NC3CCCC3)cc2)CC1 | n | n | n | n | n
CCOc1ccc(CC(=NCCO)C2=C(O)CC(C)(C)CC2=O)cc1OCC | n | n | n | n | n
COc1ccccc1OCC(=O)OCC(=O)NCCN1C(=O)CSC1=O | n | x | n | x | x
CCc1nnc(NC(=O)CSC(=S)N2CCOCC2)s1 | -98 | x | n | x | n
COc1ccc(CCc2nnc(CCC(=O)NCC3CCCO3)o2)cc1 (stereo unspecified) | -69 | n | n | n | n
O=C(N/N=C/c1cc(Br)c(Br)o1)c1cc2ccccc2o1 | + | n | n | n | n
Cc1cc(N2CCN(c3ccccc3)CC2)n2c(n1)nc1ccccc12 | u | x | n | x | n
O=c1c(Cl)c(Cl)cnn1Cc1nnc(-c2ccccc2Br)o1 | -99 | u | n | u | n
Cc1cccc(N(Cc2cc3ccc(C)cc3[nH]c2=O)C(=O)c2ccco2)c1 | n | x | n | x | n
Cc1ccc2ncc(C(=O)c3ccc(C)c(C)c3)c(S(=O)(=O)c3ccc(F)cc3)c2c1 | -73.7 | n | x | n | n
Cc1ccc(NC(=O)C2CCN(c3nc(-c4ccc(C(C)C)cc4)no3)CC2)c(Cl)c1 | -69.4 | n[7.34 µM] | x | n[7.34 µM] | n
CCOC(=O)c1c(S(=O)(=O)NCC(=O)Nc2cc(C)ccn2)c(C)n(C)c1C | n | n | n | n | n
COc1cc(C2c3cc4c(cc3C(OC3OC5COC(c6cccs6)OC5C(O)C3O)C3COC(=O)C23)OCO4)cc(OC)c1O (stereo unspecified) | -98.7 | u | n | u | n
COc1ccc(C(=O)c2c(C(F)(F)F)oc3c2C(=O)c2ccccc2C3=O)cc1OC | -103.2 | x | n | 5.62µM | n
Cc1cc(C)n(CCC(=O)N/N=C/c2ccccc2O)n1 | n | u | n | u | n
CCOc1ccccc1N(CC(=O)NC1CCCCC1)C(=O)CCC(=O)Nc1nccs1 | n | n | n | n | n
CNc1snc(C)c1C(=O)OCC(=O)c1ccc(Cl)cc1 | n | x | x | x | n
c1cc(Nc2ncnc3sc4c(c23)CCC4)ccn1 | -63.3 | n | n | n | n
Cc1cc(SCC(=O)NN)c2cc(Br)ccc2n1 | -66 | n | n | n | n
CC(O)CNc1ncnc2nc[nH]c12 (stereo unspecified) | n | x | n | x | n
O=C(Nc1ccccc1)Nc1ccc(-n2ccc(C(F)(F)F)n2)cc1 | n | x | n | x | n
Cc1cccc2cc(CN(Cc3cccs3)S(=O)(=O)c3ccc4c(c3)OCCO4)c(=O)[nH]c12 | -84 | n | n | n | n
C/C(=N\NC(=S)NCC(C)(C)C)c1cc(F)cc(F)c1O | u | n | n | n | n
COc1ccc(CN2CCC(=O)N([C@H](CO)CC(C)C)CC2)cc1OC | -68 | n | n | n | n
COc1cc(/C=C2/SC(=S)N(Cc3ccccc3)C2=O)ccc1OS(C)(=O)=O | -69 | x | n | x | n
SMILES | HCMV antiviral | VACV mCherry inh | LmPK inh | VACV Venus inh | TbPYK inhibitor
COc1ccccc1CCN1COc2c(cc3c(C)c(C)c(=O)oc3c2C)C1 | n | n | x | n | n
Cc1ccc(-c2nc3cccc(C)n3c2Nc2ccc3c(c2)OCO3)o1 | n | n | x | n | n
Cc1ccc(NC(=O)CN(C)C(=O)c2sc3cc(Cl)ccc3c2Cl)cc1 | n | n | x | n | n
Oc1ccc(Br)cc1-c1cc(-c2ccc(Cl)cc2)n[nH]1 | -77.4 | x | n | u | n
CCc1ccc(-n2nc(C)c3c2NC(=O)CSC3c2ccccc2C)cc1 (stereo unspecified) | -79.6 | u | x | n | n
CCOCCCn1c(=N)c(C(=O)NC(C)c2ccccc2)cc2c(=O)n3cccc(C)c3nc21 (stereo unspecified) | -73 | n | x | n | n
CCCCC(=O)N(C)c1c(CC)nc2c(OCCC3CCCCC3)cccn12 | -98 | n | x | n | n
CCOC(=O)c1[nH]c2ccc(C)cc2c1N | n | x | 12.6µM | x | n
COc1cc2c(cc1OC)C13CCN4CC5CCOC6CC(=O)N2C1C6C5CC43 (stereo unspecified) | n | n | x | n | n
CCOC(=O)[C@]12Cc3cc(C)ccc3[C@H]1N(CCC(=O)OC)C(=O)c1cc(OC)ccc12 | -109 | u | x | u | n
CN(C)c1ccc(/C=C/c2ccccn2)cc1 | x | u | x | n | x
COc1cccc2cc(/C(=N/O)c3ccc(Br)cc3)oc12 | -66 | x | n | x | n

Screening data from PubChem BioAssay.
